From PubChem
Rows were chosen to be rich in hits. Some 3.5% of all compounds tested hit in one or more screens of this group.
mHTT-CaM PPI inh: mHTT-calmodulin interaction abrogation; P42858; AlphaScreen His-mHTT/GST-CaM binding, luminescence; actives 3.6% (n = 190,000); inhibition, % at 15 µM;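 note: 0% = both proteins with DMSO and 100% = one protein alone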
Pf apPOL block: Pf-apPOL DNA polymerase inhibition; Recombinant Pf-apPOL, molecular beacon fluorescence, 1.5 h; inhibition, % at 10 µM; actives 0.25% (n = 210,000); AID 1794808
Numbers without * were called inactive; . = no result shown; ! = a repeat was not active. Cut-off read from the data, not from the text of the source: active = inhibition above about 50%; inactive = the rest.

SMILES | mHTT-CaM PPI inh | Pf apPOL block
O=C1CC(c2noc(-c3ccc(F)cc3)n2)CN1Cc1ccccc1 (stereo not given) | -3 | -8
COc1ccc(N2CCN(CC(O)COC3CCC(C(C)(C)C)CC3)CC2)cc1 (stereo not given) | 34 | -3
Cc1ccccc1C(=O)N1CCN(c2nc(CN3CCC(C)CC3)cs2)CC1 | 5 | 0
COc1ccc(Cl)cc1NC(=O)C(=O)NCc1ccsc1 | -11 | -3
COc1cc(C2CC(=O)Oc3c(C(CCN4CCCC(C)C4)c4ccc(N(C)C)cc4)c(OC)cc(OC)c32)cc(OC)c1OC (stereo not given) | 86* | -4
Cc1nnc(C)c2c(C)n(-c3ccc(N)cc3)c(C)c12 | 55* | -2
COc1ccc(OC)c(CN2C(=O)CCC2(C)C(=O)NC2CCCCC2)c1 (stereo not given) | -1 | -7
O=C(NCc1ccccc1Cl)C1CCN(C(=O)Nc2cccs2)CC1 | 58* | -6
O=C(CSc1n[nH]c(=O)n1-c1ccccc1)c1ccccn1 | -2 | .
O=C(CN1CCC2(CC1)N=C(c1ccc(F)cc1)C(=O)N2)Nc1cc(F)ccc1F | 0 | 1
COc1cc(OC)c(NC(=O)C2CCCN(c3nccc4sccc34)C2)cc1Cl (stereo not given) | 45 | -5
CCOc1ccccc1NC(=O)NCC1(O)CCc2ccccc21 (stereo not given) | -6 | 0
O=C(c1ccc(-n2cccn2)nc1)N1CCCCC1 | -8 | -4
Cc1cc(C)c(O)c(N=Cc2cc(Cl)cc([N+](=O)[O-])c2O)c1 | 32 | 0
CCOc1ccccc1/C=C1\C(=O)Nc2ccc(Br)cc21 | 63* | 1
O=C(Nc1nnc(-c2cc3ccccc3o2)o1)C1CC1 | 5 | 5
CC1Cc2c(NC(=O)c3ccc(Br)o3)nn(C)c2NC1=O (stereo not given) | 52* | 0
CC(Nc1cc(N2CCN(C(=O)c3ccco3)CC2)ccc1[N+](=O)[O-])c1ccccc1 (stereo not given) | 56* | -4
NNc1nnc(-c2ccccc2)c(-c2ccccc2)n1 | 100* | 1
C=CCn1c(-c2ccc(OC)c(OC)c2)csc1=Nc1ccccn1 | 34 | -3
O=C(Nc1cc(-c2cccs2)nn1CCO)C1c2ccccc2Oc2ccccc21 | 58* | -4
O=C1OCC2=C1C(c1ccc(F)cc1)Sc1ccccc1N2 (stereo not given) | 2 | 1
O=C(Nc1ccc(N2CCOCC2)cc1)c1ccccc1F | 4 | 0
COCC(=O)Nc1ccc2c(c1)CN(C1CCCc3ccccc31)C(=O)CO2 (stereo not given) | 6 | -1
Cc1nnc(NC(=O)c2ccc(OCc3nc(-c4ccco4)cs3)cc2)s1 | -12 | 1
SMILES | mHTT-CaM PPI inh | Pf apPOL block
COc1ccc(-n2ncc3c(NC4CC4)ncnc32)cc1 | -14 | -3
COc1cccc(C(=O)NNC(=O)c2ccccc2[N+](=O)[O-])c1 | . | -2
Cc1oc2cc3oc(=O)c4c(c3cc2c1C)CCC4 | -8 | 58*
Cc1ccc(Nc2nc(-c3ccc(O)c(O)c3)cs2)nc1 | 79* | -4
COc1cc(/C=C2/SC(=Nc3cc(C)cc(C)c3)NC2=O)cc([N+](=O)[O-])c1O | 54* | -1
Cc1ccc(N2CCC(NC(=O)Nc3cc(C)ccc3C)C2=O)cc1 (stereo not given) | 2 | 0
CCC(C)Nc1nc(-c2ccccc2O)nc2ccccc12 (stereo not given) | -85 | 3
Cc1ccnc(NC(c2ccccn2)c2ccc3cccnc3c2O)c1 (stereo not given) | 100* | -4
Cc1ccnc(NS(=O)(=O)c2ccc(NC(=O)CSc3nc(C)cc(=O)[nH]3)cc2)n1 | -3 | -2
O=C(COc1ccc(Cl)cc1)N1CCN(c2nc(CN3CCCCC3)cs2)CC1 | 50* | -3
O=C1C(Br)=C(Br)C(=O)c2ccccc21 | 100* | 15
CC(NC(=O)c1ccc([N+](=O)[O-])o1)c1ccccc1 (stereo not given) | -2 | 2
COc1ccc(C=C2Oc3cc(OCC(=O)O)ccc3C2=O)cc1 | 4 | 61*
O=C(C1Cc2cc(C(F)(F)F)ccc2N2CCSCC12)N1CCOCC1 (stereo not given) | 83* | -5
Cn1cccc1-c1cc2n(n1)CCCN2C(=O)CCC(=O)N1CCc2ccccc2C1 | 54* | -1
Cc1cc(C(=O)Nc2nccs2)on1 | -3 | -1
CC1=C(C#N)C(=O)NC(=O)/C1=C\c1ccc(-c2ccc(Cl)cc2Cl)o1 | 71*! | -4
O=C(Cc1cc(-c2cc3ccccc3o2)on1)NCc1cccs1 | -4 | -4
O=C(Nc1cccc(Cl)c1)c1ccc([N+](=O)[O-])cc1Cl | 16 | 4
O=C1CCN(CCc2ccccc2)CCN1[C@H](CSc1ccc(Br)cc1)c1ccccc1 | 21 | -4
O=C(CSc1nnc(SCC(=O)Nc2ccc(F)cc2)s1)Nc1ccc(F)cc1 | -4 | -3
Fc1ccccc1CN1CCc2nc(N3CCN(c4ncccn4)CC3)ncc2C1 | 100* | -1
Fc1ccc(C2Nc3cccc4cccc(c34)N2)cc1 | 52* | .
O=C(c1cccc(Br)c1)N1CCc2nc[nH]c2C1 | 6 | -4
NNc1nnc(-c2ccccc2)c2ccccc12 | 68* | 2
SMILES | mHTT-CaM PPI inh | Pf apPOL block
COC(=O)c1ccc(CN2CCN(Cc3nc4ccccc4[nH]3)CC2)cc1 | -2 | -10
O=C(NCCc1cccs1)c1csc(-c2cnccn2)n1 | -6 | 18
Cc1ccc(Cn2nc(C)c(NC(=O)c3noc4c3CCCCC4)c2C)cc1 | 15 | -1
Cc1ccc2[nH]cc(CCNC(=O)CC3CCN(C(=O)c4ccccc4Cl)CC3)c2c1 | 79* | 1
Cc1ccc(S(=O)(=O)N2CCc3nc(NC(=O)CCc4ccccc4)sc3C2)cc1 | 2 | 3
CCOc1nccnc1N1CCC(N(C)C(=O)NCc2ccco2)C1 (stereo not given) | 12 | -1
OC1CCCN(Cc2cccc(Oc3ccccc3)c2)C1 (stereo not given) | -2 | 0
CCCCCCCc1ccc(C(=O)NC(=S)Nc2cc(C)on2)cc1 | . | -3
Cc1ccc(C)c(NC(NC(=O)c2cc([N+](=O)[O-])cc([N+](=O)[O-])c2)C(Cl)(Cl)Cl)c1 (stereo not given) | 70* | 2
COC(=O)C(NC(=O)NC12CC3CC(CC(C3)C1)C2)C(C)C (stereo not given) | -4 | -1
COCCn1cc2c3c(cccc31)CN(C(=O)c1ccc(F)cc1)CC2 | 64* | -1
O=C1OC(c2ccc(Cl)cc2Cl)=N/C1=C\c1ccccc1F | -7 | -7
